Anthrax LF inh2 = Bacillus anthracis LF protease inhibitors, primary screen, biochemical, multiplex microsphere, MLPCN library | 0.12% of 360,000 active | inhibition, % at 10 µM | AID 588501, 2011 | multiplex microsphere protease cleavage assay
BoNT F protease = BoNT/F light chain protease inhibitors, primary screen, biochemical, flow cytometry, MLPCN library. Multiplex microsphere protease cleavage assay. Botulinum neurotoxin type F light chain protease (Clostridium botulinum). 0.22% of 360,000 active. inhibition, % at 10 µM; in the data active means inhibition above about 35%, passing the limit was not always enough; inconclusive means no clear call, values can overlap the other calls
BJeLR viability = MLPCN primary cell-based screen for lethality selective to Ras in HRASV12 cells; BJeLR (HRASV12) viability, CellTiter-Glo ATP luminescence, 48 h; inhibition, % (no concentration beside the values); 0.17% of 300,000 active; in the data active means inhibition above about 50%; inconclusive means no clear call, values can overlap the other calls
BH1578 lux ind = inducers of Vibrio cholerae quorum light production without autoinducers, primary screen, BH1578 luxS cqsA deficient, single point; V. cholerae BH1578 lux reporter, luminescence, 6 h; activation, % at 18.7 µM; 0.16% of 350,000 active; in the data active means activation mostly above about 9.7%, no sharp cut-off; inconclusive means no clear call, values can overlap the other calls; inactive means mostly below about 3.7%
Bead autofluor = counter-screen for toxin protease inhibitors: compound fluorescence. compound autofluorescence counterscreen, microsphere flow cytometry; stronger effect = higher value. fluorescence intensity (no concentration beside the values). 3.1% of 360,000 active; in the data active means fluorescence intensity above about 16000; inconclusive means no clear call, values can overlap the other calls
BoNT-A LC inh2 = BoNT/A light chain protease inhibitors, primary screen, biochemical, flow cytometry, MLPCN library; Botulinum neurotoxin type A light chain protease (Clostridium botulinum A str. ATCC 3502); multiplex microsphere protease substrate cleavage; inhibition, % at 10 µM; 0.17% of 360,000 active
A number is an active result; - = inactive; ? = inconclusive; . = no result shown; ! = not confirmed by another sample. Compounds with a hit are over-represented: about 3.7% of the library has one in this group of screens. Unless noted, no stated cut-off is given here; in the data, active means inhibition above about 30%; inconclusive means no clear call, values can overlap the other calls; inactive means below that.

SMILES | Anthrax LF inh2 | BoNT F protease | BJeLR viability | BH1578 lux ind | Bead autofluor | BoNT-A LC inh2
O=C1CC(C(=O)N2CCN(c3ccc(F)cc3)CC2)CN1CCc1ccccc1 (stereo not given) | - | - | - | - | - | -
CCOC(=O)/C=C1\SCC(=O)N1CC(=O)c1ccc[nH]1 | - | - | - | - | 21362 | -
CC1(C(=O)NS(=O)(=O)Cc2ccccc2)CCN1C(=O)CCc1ccccc1 (stereo not given) | - | - | . | - | - | -
COC(=O)[C@]12CCCCC=C1N(CCC1=CCCCC1)C(=O)[C@H](CC(=O)N1CCC(c3ccccc3)CC1)C2 | - | - | . | . | - | -
O=C(Nc1ccnn1C1CCN(C/C=C/c2ccccc2)CC1)c1ccccc1Cl | - | - | - | - | 56855 | -
CCOC(=O)C1=CCC(c2ccccc2C)N(S(=O)(=O)c2ccc(C)cc2)C1 (stereo not given) | - | - | . | . | - | -
COc1ccccc1NC(=O)CN1CCC(c2nc3ccccc3[nH]2)CC1 | - | - | - | - | - | -
O=C(Nc1ccc2c(c1)OCCO2)c1cnc2n(c1=O)CCS2 | - | - | - | - | - | -
Cc1ccc(NC(=O)CSc2nc(-c3ccco3)cc(C(F)(F)F)n2)cc1C | - | - | - | - | 17763 | -
CC(O)(c1ccc(F)c(F)c1)c1nc(-c2cc(F)cc(F)c2)cs1 (stereo not given) | - | - | . | - | - | -
Cc1ccc(C(=O)c2cc3ccccc3o2)cc1[N+](=O)[O-] | - | - | - | - | - | -
CCOC(=O)CN1C(=O)C(CC)Oc2ccc(Cl)cc21 (stereo not given) | - | - | - | - | 21455 | -
N#Cc1ccccc1Cn1c(-c2cscn2)nc2ccccc21 | - | - | - | - | 22811 | ?
O=C(c1ccc(Cl)cc1)c1oc2ccccc2c1CS(=O)c1ccccc1 (stereo not given) | - | - | - | - | 20280 | -
COc1ccc(-c2oc3c(c2C(=O)OCCO)C(OCCCO)CCC3)cc1 (stereo not given) | - | - | . | . | - | -
O=C(O)C1C2C=CC(C2)C1C(=O)NC1CCN(Cc2ccccc2)CC1 (stereo not given) | - | - | - | - | 20434 | ?
O=C(NC(=S)Nc1ccccc1N1CCCC1)c1ccc(-c2cccc([N+](=O)[O-])c2)o1 | - | - | - | - | 19601 | ?
CC(=O)NC1(C)CCC2CC1C(C)=NC2(C)C (stereo not given) | - | - | . | . | - | -
CN(C)S(=O)(=O)c1ccc(C(=O)OCC(=O)Nc2ccccc2OC(F)F)cc1 | - | - | - | - | 23884 | -
Cc1cc(=O)[nH]c(SCC(=O)N2CCCc3ccccc32)n1 | - | - | - | - | - | -
CCC/C=C/c1ccc(CN2C(C)C(=O)N(Cc3cn(CCC4OCCO4)nn3)CCS2(=O)=O)cc1 (stereo not given) | - | - | . | - | - | -
O=C(NCc1cccnc1)c1ccc2c(c1)OCO2 | - | - | - | - | 22188 | ?
Cc1ccc(C)c(NS(=O)(=O)c2ccc(-c3cnc(C4CC4)o3)cc2)c1 | . | . | 52 | - | . | .
COC(=O)CC1COc2ccccc2N1C(=O)c1ccc(OC)cc1 (stereo not given) | - | - | - | - | 21654 | ?
Cc1onc(-c2ccccc2Cl)c1C(=O)N1C=CC(C(F)(F)Cl)=NCC1 | - | - | - | - | 22372 | -
SMILES | Anthrax LF inh2 | BoNT F protease | BJeLR viability | BH1578 lux ind | Bead autofluor | BoNT-A LC inh2
O=C(c1ccccc1)N1CCN(c2ccccc2)CC1 | - | - | . | - | - | -
CCn1cc(C(=O)NCc2ccco2)c(=O)c2cc(S(=O)(=O)N3CCC(C)CC3)ccc21 | - | - | - | - | 20447 | -
Cc1onc(-c2ccccc2Cl)c1C(=O)O/N=C(\N)c1cccc([N+](=O)[O-])c1 | - | - | . | - | - | -
COC(=O)c1ccccc1CON1C(=O)C(C)(C)N(OCc2ccccc2C(=O)OC)C(=O)C1(C)C | - | - | - | - | 16139 | -
O=C(O)CCC(=O)CCC(=O)c1ccccc1 | - | - | - | - | 23543 | ?
O=C(Nc1cccc(Cl)c1)c1csc([C@@H]2O[C@H](CO)[C@H](O)[C@H](O)[C@H]2O)n1 | - | - | . | - | - | -
NC(=O)NC(c1ccccc1)c1ccccc1F (stereo not given) | - | - | - | - | 23015 | -
O=C(CSCc1cccc(Cl)c1)NCc1ccc2c(c1)OCO2 | - | - | - | - | 21289 | -
O=C(NCc1ccc(F)cc1)c1cc(C2CCCCN2C(=O)c2ccc(Cl)cc2)on1 (stereo not given) | - | - | . | - | - | -
CCc1nc2ccc(C(=O)N3CCN(c4ccccc4)CC3)cn2c1N(C)CCCc1ccccc1 | - | - | . | - | - | -
CC(C)OC(=O)c1c2c(n3ccccc13)C(=O)c1ccccc1C2=O | 37.6 | - | - | - | - | 78.9
CCOC(=O)C1=CN(CC)CCC1=O | - | - | . | - | - | -
CN(C)S(=O)(=O)N1CCN(S(=O)(=O)c2ccccc2)CC1 | - | - | - | - | 20194 | -
CCN1/C(=C/c2ccc3cc(C)ccc3[n+]2CC)Sc2cc(C)ccc21 | - | - | . | - | - | 54.7
Cc1ccccc1C1N=C2Oc3ccccc3C=C2C(=O)N1 (stereo not given) | - | - | . | . | - | -
Cc1cc(C)c2c(CN3CCN(c4ccccc4F)CC3)cc(=O)oc2c1 | - | - | . | . | - | -
C(=C\c1ccccc1)/CN1CCN(C(c2nnnn2Cc2ccccc2)C2CC2)CC1 (stereo not given) | - | - | . | . | - | -
COc1ccc(OC)c(CNc2nc3ccccc3n2CCN2CCCCC2)c1 | - | - | - | - | 16368 | -
O=C(c1ccco1)N1CCCN(C(=O)c2ccco2)CC1 | - | - | - | - | 23373 | -
Cc1cccc(-n2c(C)cc(C=C3C(=O)c4ccccc4C3=O)c2C)c1 | - | - | - | - | - | -
c1ccc2[nH]c(-c3ccnc4ccccc34)nc2c1 | - | - | - | - | 17421! | -
COc1ccccc1Nc1ncccc1C(=O)NCc1ccccc1 | - | - | - | - | 20309 | -
CCCN(C)C[C@@H]1Oc2ncc(Br)cc2C(=O)N([C@@H](C)CO)C[C@H]1C | - | - | . | - | - | -
CC(=O)Nc1ccc(CN2C(=O)C(C)(C)ON=C2c2ccc(C(F)(F)F)cc2)cc1 | - | - | . | - | - | -
O=C1c2cccc(-c3ccc(C(F)(F)F)cc3)c2C2CC=CCN12 (stereo not given) | - | - | . | . | - | -
O=C(CSc1ncccn1)NCCC1=CCCCC1 | - | - | - | - | - | -
O=C(CCN1C(=O)/C(=C/c2ccccc2)SC1=S)NCCCN1CCOCC1 | - | - | - | - | - | -
CCC1(C)Cc2c(C#N)c(N)n(-c3ccccc3)c(=S)c2CO1 (stereo not given) | - | - | - | - | - | -
CC(=O)c1c(C(C)=O)c(C)n(-c2ccc(C)c(NC(=O)c3ccccc3Cl)c2)c1C | - | - | - | - | 16183 | -
